This note sets out measurements from PubChem BioAssay (Tox21).

Values joined by “and” are separate entries in the source; they are usually repeats but may differ in a detail not shown here. Equal values may be shown once. Results filed as inconclusive are left out. Entries that show only a call come without a potency. More than one record can exist for a structure, and the calls need not agree. Active and inactive are the calls of the source. The call rests on the fitted dose curve; in most records, active means well fitted inhibition curve with a large enough effect in the repeat runs; inconclusive means weak or mixed curves, or effect the other way; inactive means no such curve, though single readings can be large or run the other way.
Potency means the concentration at half of the fitted maximal effect.

A short description of this assay: qHTS assay to identify small molecule antagonists of the retinoic acid receptor (RAR) signaling pathway (AID 1159552; further: nearly all actives have a fitted effect of over 50% in size). As to conditions: C3RL4 RARE luciferase reporter, retinol-stimulated, 6 h; series mostly up to 92.4 µM; activity, negative = inhibition: at the top concentration. From the text:
National Center for Advancing Translational Sciences [NCATS]
NIH Chemical Genomics Center [NCGC]
U.S. Environmental Protection Agency [EPA]
National Institutes of Environmental Health Sciences [NIEHS]
National Toxicology Program [NTP]
U.S. Food and Drug Administration [FDA]
All-trans Retinoic acid (atRA) is the potent natural metabolite of retinol and plays an important role in normal embryonic development and maintenance of cellular phenotype in adult animals. atRA is the activating ligand for the retinoic acid receptors (RARs) which form heterodimers with retinoid X receptors (RXRs) on the retinoic acid response element (RARE). Through activation of the RAR/RXRs nuclear receptors, atRA regulates the transcription of a large number of protein-coding genes and regulatory RNAs. Intracellular levels of atRA are controlled by the retinol signaling pathway (RSP) that regulates the biosynthesis and catabolism of atRA to maintain physiological levels. Chemicals that interfere with the RSP can cause abnormal intracellular levels of atRA and therefore are potential developmental toxicants. To assess compounds for the potential adverse effect on embryonic development through interfering with retinol signaling, a cell-based RARE luciferase reporter gene assay was used. C3RL4 cell line (OARSA/CFSAN/FDA, Laurel, MD) was used to screen Tox21 10K compound library for identifying inhibitors of the RSP.
Tox21 Assay Protocol Summary:
C3RL4 cells were seeded at 1,000/well in 4 uL of assay medium into white solid 1,536-well tissue culture plates (Greiner Bio-One North America Inc. Monroe, NC) using a Multidrop Combi (Thermo Scientific, Waltham, MA) dispenser. After incubation at 37 C and 5% CO2 for an overnight, 23 nL of compounds dissolved in DMSO, positive control or DMSO only were transferred by a Pintool station (Kalypsys, San Diego, CA). One ul of 1 uM (final concentration) of Retinol was added right after the compound addition by using a Flying Reagent Dispenser (FRD) (Aurora Discovery, San Diego, CA). After 6 hr incubation at 37 C and 5% CO2, 5 uL of Amplite Luciferase reagent (AAT Bioquest Inc. Sunnyvale, CA) was added to each assay plate using an FRD. Luminescence was quantified on a ViewLux plate reader (PerkinElmer, Waltham, MA) after 30 min incubation at room temperature.
On the technique in general: Quantitative high-throughput screening tests each substance at several concentrations.
For `N#Cc1ccccn1`, the Potency result is “inactive”. The same measure, in the same setting: to `FC(F)(F)c1ccc(Cl)cc1` belongs “inactive”; to `ClC(Cl)c1ccccc1`, “inactive”; to `C=C(C)C(=O)OCC(CC)CCCC` (stereo not given), “inactive”. Take `C/C=C/c1ccc2c(c1)OCO2`: the Potency result was “inactive”. Still for that read-out and setting: to `CC(C)c1cccc(C(C)C)c1O` belongs “inactive”. As to `CNCC(O)c1ccc(O)cc1` (stereo not given), the Potency result is “inactive”. Take `O=C/C=C/c1ccccc1`: the Potency entry is “inactive”. Consider `COc1nc(NC(C)C)nc(NC(C)C)n1`, for which the Potency result is “inactive”. As to `Cc1cc(O)ccc1Cl`, the Potency entry was “inactive”.

For the molecule `CN(C)C(=O)Cl`, the Potency entry is “inactive”. Same read-out and setting: to `Oc1c(Br)cc(Br)cc1Br` belongs “inactive”. As for `Oc1ccc(Cl)cc1`, the Potency result is “inactive”. Same read-out and setting: the value for `Nc1nc(N)nc(NC2CC2)n1` was “inactive”; that for `CC[N+](=O)[O-]` was “inactive”; that for `CCOP(=S)(OCC)Oc1ccc([N+](=O)[O-])cc1` was “inactive”.

With `CSc1nnc(C(C)(C)C)c(=O)n1N`, the Potency result was “inactive”. For the molecule `CN(C)C(=O)Nc1cccc(C(F)(F)F)c1`, the Potency result was “inactive”.

For `CNC(=O)O/N=C(\SC)C(=O)N(C)C`, the Potency result was “inactive”. In the case of `OCCCCO`, the Potency entry was “inactive”. On the same count and under the same terms, the value for `CCCCCCCCCCCCCCCCCC(=O)O` was “inactive”.

For `C=CC(=O)OCC(CC)CCCC` (stereo not given), the Potency entry was “inactive”. Consider `Clc1cnc(Oc2ccc(Oc3ncc(Cl)cc3Cl)cc2)c(Cl)c1`, for which the Potency result is “inactive”. Still for that read-out and setting: the value for `Cc1ccc(N=C=O)cc1N=C=O` was “inactive”; that for `CNC(=O)O/N=C/C(C)(C)S(C)(=O)=O` was “inactive”. Same read-out and setting: to `C=CC(=O)OCCCCCC(C)C` belongs “inactive”; to `Cc1ccc(O)c(C)c1`, “inactive”.

Consider `Cl[C@H]1OCCO[C@@H]1Cl`, for which the Potency result is “inactive”. On the same count and under the same terms, to `N#Cc1cccc(C#N)c1` belongs “inactive”. As to `Nc1cc(Cl)cc(Cl)c1`, the “activity, negative = inhibition” value was 7.42% (inactive). With `CCOC(=O)CC(SP(=O)(OC)OC)C(=O)OCC` (stereo not given), the Potency entry was “inactive”.

In the case of `C[C@]12CC[C@H](O)CC1=CC[C@@H]1[C@@H]2CC[C@]2(C)C(=O)CC[C@@H]12`, the Potency entry is “inactive”. `O=[N+]([O-])c1ccc(Cl)c(Cl)c1`: the Potency entry is “inactive”. For `Cc1cccc(N)c1C`, the Potency entry was “inactive”. As for `O=C(O)c1cc(Oc2ccc(C(F)(F)F)cc2Cl)ccc1[N+](=O)[O-]`, the Potency result is “inactive”. As to `Cl/C=C/Cl`, the Potency entry was “inactive”.

For the molecule `COC(=O)Nc1cccc(OC(=O)Nc2cccc(C)c2)c1`, the Potency entry is “inactive”.

With `COc1cc(-c2ccc(N)c(OC)c2)ccc1N`, the Potency result is “inactive and 58.3 µM (active)”. Still for that read-out and setting: the value for `CN1C(=O)CCS(=O)(=O)C1c1ccc(Cl)cc1` (stereo not given) was “inactive”.

For the molecule `CN(C)C(=O)C(c1ccccc1)c1ccccc1`, the Potency entry was “inactive”.
